USP28 inh: inhibitors of human USP28 deubiquitinase; purified USP28, Ub-rhodamine cleavage fluorescence, 30 min; 47,000 compounds, 3% hits; inhibition, % at 25 µM; Ubiquitin carboxyl-terminal hydrolase 28 (Homo sapiens), Q96RU2
USP30 inh: inhibitors of human USP30 deubiquitinase; 47,000 compounds, 5.3% hits; inhibition, % at 25 µM; AID 1645860, 2021; purified USP30, Ub-rhodamine cleavage fluorescence
Starred values were filed as active, the others as inactive; i = inactive. In the library only some 7% were active in any assay of this set; here they are far more common. Cut-off read from the data, not from the text of the source: active = inhibition above about 30%; inactive = the rest.

SMILES | USP28 inh | USP30 inh
O=C(NCc1noc(-c2ccccc2)n1)C1CC1c1ccccc1 (stereo not given) | -9 | -135
O=C(c1ccc2nc[nH]c2c1)N1C[C@H]2CC[C@@H](Nc3cccnn3)[C@H]2C1 | -18 | -32
COc1ccc2nc(N(CCCn3ccnc3)C(=O)c3ccc(Cl)s3)sc2c1 | 25 | 50*
O=C(Nc1ncc2c(n1)CC(c1ccco1)CC2=O)c1ccco1 (stereo not given) | -6 | -54
COc1cccc(NC(=O)CCc2c(C)nn(-c3cc(N4CCCCC4)ncn3)c2C)c1 | 68* | 9
O=C(NCc1ccc(F)cc1)C(c1ccccc1)c1ccccc1 | 13 | 31*
Cc1ccc(-c2nc3c(c(=O)c4ccccc4n3C)c(=O)n2-c2ccc(F)cc2)cc1 | -2 | 7
COc1cccc(C2CC(=O)Nc3n[nH]c(C)c32)c1OCc1ccc(F)cc1 (stereo not given) | -8 | 0
O=C(Nc1ccc2c(c1)OCCO2)c1cccc2nc3ccccc3nc12 | 30 | 75*
NS(=O)(=O)c1cccc(NC(=O)CCc2nc3ccccc3s2)c1 | -6 | -18
O=C(Nc1ccc(-c2nnc3n2CCCCC3)cc1)c1cc2ccccc2o1 | 35* | -2
O=C(Cc1nc(-c2ccccn2)n[nH]1)Nc1cccc(Cl)c1 | -8 | -5
O=C(c1ccc(F)cc1)N1CCN(Cc2nnnn2-c2ccccc2)CC1 | 0 | -2
O=C(Nc1ccc(F)cc1)Nc1ccc(NC(=O)c2ccccc2O)cc1 | -3 | -13
Cc1ccc(NC(=O)CSc2ncc(CO)n2Cc2ccc(Cl)cc2)c(C)c1 | -2 | -6
COC(=O)c1ccc(CNC(=O)c2ccc(Oc3ccccc3)cc2)cc1 | 15 | 13
COc1cccc(CNC(=O)CN2CCC3(CC2)Nc2ccccc2C2=NCCN23)c1 | -12 | -24
CCn1cnc2c1c(=O)n(CC(=O)NCc1ccccc1Cl)c(=O)n2Cc1ccccc1 | 8 | 19
Cc1ccc(NC(=O)c2ccc(N3C(=O)C(C)CS3(=O)=O)cc2Cl)cc1C (stereo not given) | 39* | -1
COc1cccc(NC(=O)NC2CCN(c3ccccc3)C2=O)c1 (stereo not given) | 6 | 15
O=c1c(CN2CCC3(CC2)Nc2ccccc2C2=NCCN23)coc2ccccc12 | -1 | -29
COc1cccc(C(=O)NCCSc2ccc(Cl)cc2)c1 | 44* | 24
CS(=O)(=O)N1CCCC1c1ccnc(Nc2ccccn2)n1 (stereo not given) | 6 | 17
Nc1nccnc1CC1CCCN(C(=O)c2cccc3ncccc23)C1 (stereo not given) | 2 | 0
Cc1cc(=O)n(CC(=O)NCc2ccc(F)cc2)c(N2CCCCC2)n1 | -3 | 2
SMILES | USP28 inh | USP30 inh
CCCC(=O)Nc1nc2ccc(CCC(=O)NCc3ccccc3)cc2s1 | 2 | -16
O=C(NC1CC1)c1ccc2onc(-c3coc(-c4ccccc4)n3)c2c1 | 5 | 38*
O=C(CCc1nnc2n(Cc3ccccc3)c(=O)c3ccccc3n12)N1CCCC1 | 7 | 17
Cc1c(C(=O)Nc2ccc(-c3nnc4n3CCCCC4)cc2)oc2c1ccc1ccccc12 | 68* | -12
Cc1nc(N2CCCC2)ncc1-c1cc(=O)[nH]c(Nc2ccc(Cl)cc2Cl)n1 | 8 | 27
O=C(CSc1ccc2c(c1)OCCCO2)N1CC=C(c2ccccc2)CC1 | 6 | 11
CC(C)OCCCn1c(=O)c2ccccc2n2c(CCC(=O)NCc3ccc4c(c3)OCO4)nnc12 | 19 | 40*
O=C(Nc1nnc(-c2cccs2)o1)C(c1ccccc1)c1ccccc1 | 14 | 45*
O=C(NCc1ccccc1Cl)c1nc(-c2ccc3[nH]ccc3c2)no1 | 18 | 47*
COc1cccc(-c2nc3n(n2)C(c2ccncc2)C(C(N)=O)=C(C)N3)c1 (stereo not given) | 4 | 30*
COc1cc(=O)c(C(=O)Nc2ccccc2)nn1-c1cccc(F)c1 | -7 | 9
CCc1cccc(-n2nc(C)c3c2NC(=O)CC3C(=O)c2ccc(C)s2)c1 (stereo not given) | -4 | 0
Cc1cc2cc(CN(Cc3ccc4c(c3)OCO4)C(=O)Nc3ccccc3)c(=O)[nH]c2cc1C | -105 | -285
CCCCC(C(=O)O)C(C)C(=O)O (stereo not given) | 8 | 21
Cc1ccc(NC(=O)CCc2ccc3nc[nH]c3c2)cc1F | 35* | -11
Cc1ccccc1-c1noc2ncnc(NCCCN3CCCCC3)c12 | 2 | -13
O=C(/C=C/c1ccc(Br)cc1)N1CCc2ccccc2C1 | 0 | -9
O=C(CSc1n[nH]c(-c2ccc(F)cc2)n1)Nc1ccc(F)cc1 | -3 | -1
COc1cc2c(cc1OC)-c1c(c(C(=O)N3CCCC3)nn1-c1ccccc1F)C2 | 76* | 99*
CC(C)CCN1C[C@@H]2c3nc(NCC4CC4)ncc3CS(=O)(=O)[C@@H]2C1 | -18 | -70
Cc1ccc2c(NCc3ccc4c(c3)OCO4)c(-c3nc(C)no3)cnc2n1 | 43* | -78
Cc1ccc(-n2nnnc2CNC(=O)Nc2ccccc2)cc1C | 2 | -12
Cc1c(C(=O)NCC2CCCCC2)nnn1-c1cccc2c1CCN(c1nccc(N)n1)C2 | 10 | 3
CC(=O)c1cc(-c2ccc(F)cc2)n(CC(=O)NCc2ccc(N(C)C)cc2)c1C | -5 | -109
Cc1ccc2cc3c(nc2c1)OC(=O)N(Cc1ccc(C)o1)C3 | -11 | -21
SMILES | USP28 inh | USP30 inh
CCCOc1ccc(C(=O)Nc2ccc(S(=O)(=O)Nc3cc(C)nc(C)n3)cc2)cc1 | 45* | -7
CCOc1ccc([C@@H]2c3c(C)nn(-c4ccccc4)c3NC(=O)[C@H]2NC(=O)c2cccc(C)c2)cc1 | 15 | 3
Nc1c(-c2nc3ccccc3[nH]2)c2nc3ccccc3nc2n1Cc1ccccc1 | -28 | -225
Cc1nc(N2CCOCC2)ncc1-c1cc(=O)[nH]c(Nc2nc(C)c3ccccc3n2)n1 | -1 | 18
COc1ccc(-c2nc3sc4c(c3c(=O)[nH]2)CCCCCC4)c(OC)c1 | 7 | 34*
CCN1C[C@H]2CCN(C(=O)Cc3cccc(OC)c3)CC[C@H]2S1(=O)=O | 12 | 19
Cn1ncc2c(=O)n(Cc3cccc(Cl)c3)cnc21 | 65* | 26
CN1CCN(C(=O)Cn2c(C(F)(F)F)nc3ccccc32)CC1C(N)=O (stereo not given) | 7 | 6
O=C(COc1ncnc2c(Cl)cc(Cl)cc12)Nc1ccc2c(c1)OCO2 | -52 | -131
COc1ccc(-c2cncc(C3CN(CC(=O)N4CCCC4)CCO3)n2)cc1 (stereo not given) | -6 | 4
Cc1ccc(NC(=O)CCn2nc(C)c(S(=O)(=O)N3CCOCC3)c2C)c(C)c1 | -5 | -15
Cc1nnc(NC(=O)C2CCN(S(=O)(=O)c3ccc(Cl)cc3)CC2)o1 | -2 | 0
CCCCCn1c(=O)[nH]c2cc(C(=O)NCc3ccccc3OC)ccc2c1=O | -14 | -6
Cc1ccccc1NC(=O)c1cnn(-c2ccccc2)c1C1CCNCC1 | -8 | -18
OCCCN1CCC2(CC1)CNCc1ccccc12 | 11 | 19
Cc1ccc(NC(=O)CCc2ccc3nc[nH]c3c2)c(C)c1 | -7 | 10
COCCCNC(=O)c1ccc(Cn2c(=O)c3ccccc3n(CC(=O)c3ccccc3)c2=O)cc1 | 2 | 9
O=C(c1ccc(-n2cccn2)nc1)N1CCCC1c1cnccn1 (stereo not given) | 7 | -2
COC(=O)c1ccc2c(=O)n(CCCCCC(=O)NCCc3ccc(S(N)(=O)=O)cc3)c(=O)[nH]c2c1 | 86* | 88*

Screening results: PubChem, Buhrlage Lab, Dana-Farber Cancer Institute and Novartis Institutes for BioMedical Research (Cambridge, Mass)
